According to ChEMBL document CHEMBL4296182, “CO-ADD screening of NIH NCI Diversity Set V”:
For part of these data: Results with a measured potency or affinity are listed apart.

Key:
Staphylococcus aureus = assay: Antibacterial activity against Staphylococcus aureus MRSA ATCC 43300 (CO-ADD:GP_020); MIC in CAMBH media using NBS plates, by Resazurin F(560/590); format: functional; conditions: Concentration 20 uM, ASSAY_TEST Inhibition of Bacterial Growth, detection method Resazurin, Fluorescence (ex560/em590), MEDIA CAMHB, plate type 384well, CORNING #3640, time 18 hr
Acinetobacter baumannii = assay: Antibacterial activity against Acinetobacter baumannii ATCC 19606 (CO-ADD:GN_034); MIC in CAMBH media using NBS plates, by Resazurin F(560/590); format: functional; conditions: Concentration 20 uM, ASSAY_TEST Inhibition of Bacterial Growth, detection method Resazurin, Fluorescence (ex560/em590), MEDIA CAMHB, plate type 384well, CORNING #3640, time 18 hr
Escherichia coli = assay: Antibacterial activity against Escherichia coli ATCC 25922 (CO-ADD:GN_001); MIC in CAMBH media using NBS plates, by Resazurin F(560/590); format: functional; conditions: Concentration 20 uM, ASSAY_TEST Inhibition of Bacterial Growth, detection method Resazurin, Fluorescence (ex560/em590), MEDIA CAMHB, plate type 384well, CORNING #3640, time 18 hr
Klebsiella pneumoniae = conditions: Concentration 20 uM; ASSAY_TEST Inhibition of Bacterial Growth; detection method Absorption (OD600); MEDIA CAMHB; plate type 384well; NBS; CORNING #3640; time 18 hr
Candida albicans = conditions: 20 µM
Cryptococcus neoformans = conditions: Concentration 20 uM; ASSAY_TEST Inhibition of Fungal Growth; detection method Resazurin; Absorption (OD600-OD570); plate type 384well; NBS; CORNING #3640

SMILES: CNC(=O)Oc1c(O)ccnc1C
- Inhibition (Staphylococcus aureus): 3.2%
- Inhibition (Acinetobacter baumannii): -15.53%
- Inhibition (Escherichia coli): 4.87%
- Inhibition (Klebsiella pneumoniae): 2.24%
- Inhibition (Candida albicans): 5.45%
- Inhibition (Cryptococcus neoformans): -9.19%

SMILES: C[C@H]1[C@H](C)N1CC(O)Cn1ccnc1[N+](=O)[O-] (stereo partly drawn)
- Inhibition (Staphylococcus aureus): 3.93%
- Inhibition (Acinetobacter baumannii): 7.84%
- Inhibition (Escherichia coli): -2.75%
- Inhibition (Klebsiella pneumoniae): 19.25%
- Inhibition (Candida albicans): 3.06%
- Inhibition (Cryptococcus neoformans): -3.91%

SMILES: CS(=O)(=O)O.O=C1CCC2(O)[C@@H]3Cc4ccc(O)c5c4[C@]2(CCN3Cc2ccoc2)C1O5 (stereo partly drawn)
- Inhibition (Staphylococcus aureus): 1.32%
- Inhibition (Acinetobacter baumannii): -2.4%
- Inhibition (Escherichia coli): -2.68%
- Inhibition (Klebsiella pneumoniae): 10.23%
- Inhibition (Candida albicans): 1.48%
- Inhibition (Cryptococcus neoformans): -6.77%

SMILES: CC(C)OC1CCCC(O)C1CC(=O)O (stereo not drawn)
- Inhibition (Staphylococcus aureus): 1.66%
- Inhibition (Acinetobacter baumannii): -13.22%
- Inhibition (Escherichia coli): 6.88%
- Inhibition (Klebsiella pneumoniae): -1.53%
- Inhibition (Candida albicans): -0.2%
- Inhibition (Cryptococcus neoformans): -7.06%

SMILES: COc1ccc2c(c1)NP(=S)(Oc1ccccc1)N2 (stereo not drawn)
- Inhibition (Staphylococcus aureus): -0.02%
- Inhibition (Acinetobacter baumannii): 7.67%
- Inhibition (Escherichia coli): -4.02%
- Inhibition (Klebsiella pneumoniae): 16.19%
- Inhibition (Candida albicans): 18.7%
- Inhibition (Cryptococcus neoformans): 0.61%

SMILES: O=C(OC1CCCCC1)c1ccccc1C(=O)OC1CCCCC1
- Inhibition (Staphylococcus aureus): -2.45%
- Inhibition (Acinetobacter baumannii): -19.72%
- Inhibition (Escherichia coli): -0.16%
- Inhibition (Klebsiella pneumoniae): 3.51%
- Inhibition (Candida albicans): 7.38%
- Inhibition (Cryptococcus neoformans): -2.99%

SMILES: CN1CCCC1c1ccc(O)nc1 (stereo not drawn)
- Inhibition (Staphylococcus aureus): 23.44%
- Inhibition (Acinetobacter baumannii): -7.12%
- Inhibition (Escherichia coli): 16.87%
- Inhibition (Klebsiella pneumoniae): 15.46%
- Inhibition (Candida albicans): -1.49%
- Inhibition (Cryptococcus neoformans): -7.69%

SMILES: O=C1/C(=C\c2ccccc2)C2OCC=C3CN4CCC56c7ccccc7N1C5C2C3CC46 (stereo not drawn)
- Inhibition (Staphylococcus aureus): 33.46%
- Inhibition (Acinetobacter baumannii): -0.22%
- Inhibition (Escherichia coli): 16.65%
- Inhibition (Klebsiella pneumoniae): 12.64%
- Inhibition (Candida albicans): -0.43%
- Inhibition (Cryptococcus neoformans): -4.36%

SMILES: N=C(N)N/N=C/c1c(Cl)cccc1Cl [GUANABENZ]
- Inhibition (Staphylococcus aureus): 5.03%
- Inhibition (Acinetobacter baumannii): -12.8%
- Inhibition (Escherichia coli): 13.45%
- Inhibition (Klebsiella pneumoniae): 13.62%
- Inhibition (Candida albicans): -0.73%
- Inhibition (Cryptococcus neoformans): -12.66%

SMILES: CN1C(=O)CC[C@@]2(C)C1=CC[C@@H]1[C@@H]2CC[C@@]2(C)[C@H]1CC[C@]2(C)O
- Inhibition (Staphylococcus aureus): 8.7%
- Inhibition (Acinetobacter baumannii): -5.24%
- Inhibition (Escherichia coli): 22.22%
- Inhibition (Klebsiella pneumoniae): 11.27%
- Inhibition (Candida albicans): -0.13%
- Inhibition (Cryptococcus neoformans): -18.95%

SMILES: Cc1ccc2cc3c(ccc4ccccc43)c3c2c1CC3 [3-METHYLCHOLANTHRENE]
- Inhibition (Staphylococcus aureus): 32.91%
- Inhibition (Acinetobacter baumannii): -6.45%
- Inhibition (Escherichia coli): 10.1%
- Inhibition (Klebsiella pneumoniae): -1.21%
- Inhibition (Candida albicans): 1.03%
- Inhibition (Cryptococcus neoformans): 3.35%

SMILES: CC1CC(C)OP(=O)(OCCC#N)O1 (stereo not drawn)
- Inhibition (Staphylococcus aureus): 11.79%
- Inhibition (Acinetobacter baumannii): -12.84%
- Inhibition (Escherichia coli): 9.51%
- Inhibition (Klebsiella pneumoniae): 9.69%
- Inhibition (Candida albicans): -4.51%
- Inhibition (Cryptococcus neoformans): -8.12%

SMILES: O=C1N(c2nncs2)CCN1[N+](=O)[O-]
- Inhibition (Staphylococcus aureus): 11.64%
- Inhibition (Acinetobacter baumannii): 7.25%
- Inhibition (Escherichia coli): 7.74%
- Inhibition (Klebsiella pneumoniae): 10.14%
- Inhibition (Candida albicans): 2.04%
- Inhibition (Cryptococcus neoformans): -14.15%

SMILES: CNC(=O)Oc1ccc(N(C)C)cc1C(C)C
- Inhibition (Staphylococcus aureus): 11.71%
- Inhibition (Acinetobacter baumannii): -2.68%
- Inhibition (Escherichia coli): 9.69%
- Inhibition (Klebsiella pneumoniae): 11.23%
- Inhibition (Candida albicans): -1.51%
- Inhibition (Cryptococcus neoformans): -12.66%

SMILES: FCCN(CCF)c1cccc(Cl)c1
- Inhibition (Staphylococcus aureus): 3.32%
- Inhibition (Acinetobacter baumannii): -11.77%
- Inhibition (Escherichia coli): 4.68%
- Inhibition (Klebsiella pneumoniae): 20.4%
- Inhibition (Candida albicans): 0.87%
- Inhibition (Cryptococcus neoformans): -7.02%

SMILES: O=C(Oc1ccccc1)N(c1ccccc1)c1ccccc1
- Inhibition (Staphylococcus aureus): 13.05%
- Inhibition (Acinetobacter baumannii): 1.09%
- Inhibition (Escherichia coli): 9.21%
- Inhibition (Klebsiella pneumoniae): 3.21%
- Inhibition (Candida albicans): 5.51%
- Inhibition (Cryptococcus neoformans): -11.03%

SMILES: CC1=CC(O)C(O)C2(C)C1CC1OC(=O)C(O)C3C(C)C(O)C4(O)OCC13C42 (stereo not drawn)
- Inhibition (Staphylococcus aureus): 9.24%
- Inhibition (Acinetobacter baumannii): 4.24%
- Inhibition (Escherichia coli): -0.01%
- Inhibition (Klebsiella pneumoniae): 12.12%
- Inhibition (Candida albicans): -0.21%
- Inhibition (Cryptococcus neoformans): -7.24%

SMILES: CC1(C)NC(=S)C(C)(C)N1N=O
- Inhibition (Staphylococcus aureus): 8.42%
- Inhibition (Acinetobacter baumannii): -13.11%
- Inhibition (Escherichia coli): 8.85%
- Inhibition (Klebsiella pneumoniae): 8.33%
- Inhibition (Candida albicans): 5.47%
- Inhibition (Cryptococcus neoformans): -2.68%

SMILES: COc1ccc(C2=CC(c3ccc(OC)c(OC)c3)c3c(c4ccccc4oc3=O)O2)cc1OC (stereo not drawn)
- Inhibition (Staphylococcus aureus): 20.66%
- Inhibition (Acinetobacter baumannii): -10.24%
- Inhibition (Escherichia coli): 10.7%
- Inhibition (Klebsiella pneumoniae): 7.71%
- Inhibition (Candida albicans): 5.25%
- Inhibition (Cryptococcus neoformans): -11.5%

SMILES: CCC1CN1P1(=O)OCC(C)([N+](=O)[O-])CO1 (stereo not drawn)
- Inhibition (Staphylococcus aureus): -8.05%
- Inhibition (Acinetobacter baumannii): -16.64%
- Inhibition (Escherichia coli): 2.35%
- Inhibition (Klebsiella pneumoniae): 8.08%
- Inhibition (Candida albicans): 0.16%
- Inhibition (Cryptococcus neoformans): 0.43%

SMILES: CC(CC(C#N)(c1ccccc1)c1ccccc1)N1CCCCC1 (stereo not drawn)
- Inhibition (Staphylococcus aureus): -22.27%
- Inhibition (Acinetobacter baumannii): -8.26%
- Inhibition (Escherichia coli): -18.71%
- Inhibition (Klebsiella pneumoniae): 1.48%
- Inhibition (Candida albicans): 0.01%
- Inhibition (Cryptococcus neoformans): 28.3%

SMILES: O=C1NC(=O)C(=Cc2ccc3ccccc3c2)C(=O)N1
- Inhibition (Staphylococcus aureus): 0.11%
- Inhibition (Acinetobacter baumannii): 10.33%
- Inhibition (Escherichia coli): -2.67%
- Inhibition (Klebsiella pneumoniae): 19.68%
- Inhibition (Candida albicans): 25.6%
- Inhibition (Cryptococcus neoformans): -7.82%

SMILES: C=C1C/C(=C/C)C(=O)O[C@@H]2CCN3CC=C(COC(=O)[C@]1(C)O)[C@H]23 [SENECIPHYLLINE]
- Inhibition (Staphylococcus aureus): 11.97%
- Inhibition (Acinetobacter baumannii): -14.61%
- Inhibition (Escherichia coli): -0.27%
- Inhibition (Klebsiella pneumoniae): 22.67%
- Inhibition (Candida albicans): -1.29%
- Inhibition (Cryptococcus neoformans): -12.96%
